In article PMC7862700, “An all-to-all approach to the identification of sequence-specific readers for epigenetic DNA modifications on cytosine”:

Key:
Experiment in all cases: DAPPL (digital affinity profiling via proximity ligation, sequencing); 10 mM Tris-HCl pH 7.5, 50 mM NaCl, 1 mM DTT, 4% glycerol, room temperature, 30 min; GST-TFs on glutathione beads, 16-mer random dsDNA library, 0.1% formaldehyde crosslink after washing; high values mean tight binding
[1] = target: T1, FLI1 (Homo sapiens, UniProt Q01543 1-452); details: protein: recombinant; tags: N-terminal GST; dsDNA, one strand shown
T1 sequence: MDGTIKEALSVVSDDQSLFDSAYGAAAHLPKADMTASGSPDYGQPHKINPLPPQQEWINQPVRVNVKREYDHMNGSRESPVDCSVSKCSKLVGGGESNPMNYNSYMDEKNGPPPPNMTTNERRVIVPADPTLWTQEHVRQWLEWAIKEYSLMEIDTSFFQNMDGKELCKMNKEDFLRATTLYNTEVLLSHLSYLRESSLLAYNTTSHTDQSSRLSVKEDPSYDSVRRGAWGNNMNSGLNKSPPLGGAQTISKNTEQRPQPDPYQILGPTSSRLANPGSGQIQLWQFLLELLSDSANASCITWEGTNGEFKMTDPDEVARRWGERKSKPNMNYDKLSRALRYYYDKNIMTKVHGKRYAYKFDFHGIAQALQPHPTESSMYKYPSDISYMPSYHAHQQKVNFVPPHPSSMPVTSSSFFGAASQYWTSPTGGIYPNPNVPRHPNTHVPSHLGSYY
Summary of the method: (§1)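 GST fusions of human transcription factors were expressed in yeast and captured with glutathione beads. Once given DNA barcodes and pooled alongside a tag-only sample, they were incubated for 30 min at room temperature with 200 nmole of a random double-stranded 16-mer DNA library in Tris/NaCl/DTT/glycerol buffer, then washed, crosslinked (0.1% formaldehyde), proximity-ligated, PCR-amplified and sequenced on an Illumina NextSeq500. The binding signal of each hexamer is its read frequency for a factor divided by its frequency for the tag-only sample.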

[2] = target: T2, ELK1 (Homo sapiens, UniProt P19419 1-428); details: protein: recombinant; tags: N-terminal GST; dsDNA, one strand shown
T2 sequence: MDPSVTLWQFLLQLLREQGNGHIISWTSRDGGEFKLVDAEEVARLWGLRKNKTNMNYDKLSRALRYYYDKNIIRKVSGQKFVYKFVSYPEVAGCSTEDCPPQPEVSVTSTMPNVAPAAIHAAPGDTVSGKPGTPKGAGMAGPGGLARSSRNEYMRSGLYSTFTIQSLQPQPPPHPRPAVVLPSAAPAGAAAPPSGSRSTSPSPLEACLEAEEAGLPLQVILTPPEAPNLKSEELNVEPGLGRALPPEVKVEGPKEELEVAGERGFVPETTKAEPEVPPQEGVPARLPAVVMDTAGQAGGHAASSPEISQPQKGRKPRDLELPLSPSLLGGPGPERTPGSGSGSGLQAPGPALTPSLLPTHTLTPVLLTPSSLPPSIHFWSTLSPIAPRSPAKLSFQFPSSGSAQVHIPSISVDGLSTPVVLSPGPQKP
Summary of the method: as §1

[3] = target: T3, GABPA (Homo sapiens, UniProt Q06546 1-454); details: protein: recombinant; tags: N-terminal GST; dsDNA, one strand shown
T3 sequence: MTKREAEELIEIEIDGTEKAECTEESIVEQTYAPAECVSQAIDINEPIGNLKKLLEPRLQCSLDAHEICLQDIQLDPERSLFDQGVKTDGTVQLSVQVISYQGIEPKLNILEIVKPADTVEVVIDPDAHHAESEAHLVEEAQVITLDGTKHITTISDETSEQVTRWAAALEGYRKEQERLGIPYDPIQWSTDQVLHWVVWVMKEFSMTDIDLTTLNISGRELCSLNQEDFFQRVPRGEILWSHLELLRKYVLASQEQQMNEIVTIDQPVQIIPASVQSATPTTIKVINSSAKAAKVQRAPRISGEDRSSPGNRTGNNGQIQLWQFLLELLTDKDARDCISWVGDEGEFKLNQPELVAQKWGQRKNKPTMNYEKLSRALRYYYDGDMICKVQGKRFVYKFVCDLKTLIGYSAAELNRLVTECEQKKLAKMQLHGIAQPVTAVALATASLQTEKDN
Summary of the method: as §1

[4] = target: T4, ERG (Homo sapiens, UniProt P11308 1-479); details: protein: recombinant; tags: N-terminal GST; dsDNA, one strand shown
T4 sequence: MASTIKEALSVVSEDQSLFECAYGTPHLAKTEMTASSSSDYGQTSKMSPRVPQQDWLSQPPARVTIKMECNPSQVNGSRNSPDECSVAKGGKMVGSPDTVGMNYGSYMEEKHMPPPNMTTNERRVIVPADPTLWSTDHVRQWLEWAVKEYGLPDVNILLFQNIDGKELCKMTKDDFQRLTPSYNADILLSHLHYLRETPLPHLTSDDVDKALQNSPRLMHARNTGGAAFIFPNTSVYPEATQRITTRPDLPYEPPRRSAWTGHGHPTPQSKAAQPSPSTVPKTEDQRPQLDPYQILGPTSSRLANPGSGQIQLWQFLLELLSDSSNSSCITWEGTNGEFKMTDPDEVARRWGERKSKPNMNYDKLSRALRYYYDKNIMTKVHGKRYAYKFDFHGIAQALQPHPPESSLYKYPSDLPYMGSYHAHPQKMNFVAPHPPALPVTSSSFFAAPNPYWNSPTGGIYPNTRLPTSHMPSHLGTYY
Summary of the method: as §1

[5] = target: ELF1 (Homo sapiens, UniProt P32519 1-619); details: protein: recombinant; tags: N-terminal GST; dsDNA, one strand shown
Sequence of ELF1 (P32519 whole entry): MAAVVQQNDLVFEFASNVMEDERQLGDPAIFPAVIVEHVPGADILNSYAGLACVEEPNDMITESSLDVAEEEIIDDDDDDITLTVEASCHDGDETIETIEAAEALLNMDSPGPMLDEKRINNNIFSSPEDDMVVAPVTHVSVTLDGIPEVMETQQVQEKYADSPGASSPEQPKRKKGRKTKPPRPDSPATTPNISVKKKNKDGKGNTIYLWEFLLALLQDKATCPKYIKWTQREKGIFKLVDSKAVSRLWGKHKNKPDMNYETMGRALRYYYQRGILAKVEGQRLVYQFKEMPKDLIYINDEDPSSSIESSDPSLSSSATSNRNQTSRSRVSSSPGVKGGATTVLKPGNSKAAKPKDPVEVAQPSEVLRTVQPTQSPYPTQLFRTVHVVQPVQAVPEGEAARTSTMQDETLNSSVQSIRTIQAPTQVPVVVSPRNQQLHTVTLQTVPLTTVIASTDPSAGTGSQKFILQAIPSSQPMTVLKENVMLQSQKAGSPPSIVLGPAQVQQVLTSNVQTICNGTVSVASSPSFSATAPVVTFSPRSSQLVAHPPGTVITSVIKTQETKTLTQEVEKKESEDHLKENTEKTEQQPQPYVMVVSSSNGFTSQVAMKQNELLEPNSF
Summary of the method: as §1

[6] = target: T5, EHF (Homo sapiens, UniProt Q9NZC4 1-300); details: protein: recombinant; tags: N-terminal GST; dsDNA, one strand shown
T5 sequence: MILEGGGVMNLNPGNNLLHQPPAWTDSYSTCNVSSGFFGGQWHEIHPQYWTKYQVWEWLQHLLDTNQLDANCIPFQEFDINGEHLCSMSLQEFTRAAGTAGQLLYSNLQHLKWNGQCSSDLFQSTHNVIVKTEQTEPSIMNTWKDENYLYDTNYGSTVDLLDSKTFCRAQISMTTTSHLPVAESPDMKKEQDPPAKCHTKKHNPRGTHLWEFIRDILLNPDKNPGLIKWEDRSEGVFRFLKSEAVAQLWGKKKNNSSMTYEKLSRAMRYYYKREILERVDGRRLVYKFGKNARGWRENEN
Summary of the method: as §1

[7] = target: SPI1 (Homo sapiens, UniProt P17947 1-270); details: protein: recombinant; tags: N-terminal GST; dsDNA, one strand shown
Summary of the method: as §1

[8] = target: SPIB (Homo sapiens, UniProt Q01892 1-262); details: protein: recombinant; tags: N-terminal GST; dsDNA, one strand shown
Sequence of SPIB (Q01892 whole entry): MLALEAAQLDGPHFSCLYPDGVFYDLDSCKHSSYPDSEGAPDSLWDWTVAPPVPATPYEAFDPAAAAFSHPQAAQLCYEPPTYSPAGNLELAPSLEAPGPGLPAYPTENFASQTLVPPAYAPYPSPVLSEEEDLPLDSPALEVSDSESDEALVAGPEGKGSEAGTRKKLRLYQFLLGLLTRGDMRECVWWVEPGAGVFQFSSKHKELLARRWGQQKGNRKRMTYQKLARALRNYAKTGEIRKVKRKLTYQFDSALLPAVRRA
Summary of the method: as §1

[9] = target: T6, ELK3 (Homo sapiens, UniProt P41970 1-407); details: protein: recombinant; tags: N-terminal GST; dsDNA, one strand shown
T6 sequence: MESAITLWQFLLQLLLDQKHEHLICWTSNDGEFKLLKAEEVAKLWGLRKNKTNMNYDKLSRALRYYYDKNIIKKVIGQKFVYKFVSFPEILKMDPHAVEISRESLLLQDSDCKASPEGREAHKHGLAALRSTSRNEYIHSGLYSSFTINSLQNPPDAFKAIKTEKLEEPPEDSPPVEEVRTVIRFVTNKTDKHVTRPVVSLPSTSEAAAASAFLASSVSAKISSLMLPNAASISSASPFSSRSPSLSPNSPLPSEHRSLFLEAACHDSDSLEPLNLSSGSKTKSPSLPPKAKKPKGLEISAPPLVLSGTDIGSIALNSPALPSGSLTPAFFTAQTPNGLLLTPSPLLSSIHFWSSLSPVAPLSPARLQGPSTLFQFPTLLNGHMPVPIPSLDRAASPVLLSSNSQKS
Summary of the method: as §1

[10] = target: T7, FEV (Homo sapiens, UniProt Q99581 1-238); details: protein: recombinant; tags: N-terminal GST; dsDNA, one strand shown
T7 sequence: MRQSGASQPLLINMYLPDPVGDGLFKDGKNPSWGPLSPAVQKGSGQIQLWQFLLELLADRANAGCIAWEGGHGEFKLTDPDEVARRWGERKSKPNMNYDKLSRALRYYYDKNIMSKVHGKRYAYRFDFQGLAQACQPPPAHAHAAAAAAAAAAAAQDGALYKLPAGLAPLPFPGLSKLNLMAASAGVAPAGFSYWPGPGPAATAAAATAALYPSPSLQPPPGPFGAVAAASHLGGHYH
Summary of the method: as §1

[11] = target: ETV5 (Homo sapiens, UniProt P41161 1-510); details: protein: recombinant; tags: N-terminal GST; dsDNA, one strand shown
Sequence of ETV5 (P41161 whole entry): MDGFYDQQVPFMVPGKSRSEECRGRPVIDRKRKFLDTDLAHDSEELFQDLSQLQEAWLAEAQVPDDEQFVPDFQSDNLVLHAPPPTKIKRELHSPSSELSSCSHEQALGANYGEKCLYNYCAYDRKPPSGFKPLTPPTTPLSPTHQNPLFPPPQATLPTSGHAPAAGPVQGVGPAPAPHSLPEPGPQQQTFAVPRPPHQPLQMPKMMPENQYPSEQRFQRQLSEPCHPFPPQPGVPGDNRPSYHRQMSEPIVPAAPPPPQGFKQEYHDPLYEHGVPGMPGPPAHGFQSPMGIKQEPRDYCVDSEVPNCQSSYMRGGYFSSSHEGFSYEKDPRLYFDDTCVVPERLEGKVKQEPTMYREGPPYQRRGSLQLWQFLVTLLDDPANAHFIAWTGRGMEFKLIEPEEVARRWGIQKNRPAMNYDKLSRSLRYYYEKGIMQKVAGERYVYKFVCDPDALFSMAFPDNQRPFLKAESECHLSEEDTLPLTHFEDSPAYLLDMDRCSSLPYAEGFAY
Summary of the method: as §1

[12] = target: HSF1 (Homo sapiens, UniProt Q00613 1-529); details: protein: recombinant; tags: N-terminal GST; chain copies: 3; dsDNA, one strand shown
Sequence of HSF1 (Q00613 whole entry): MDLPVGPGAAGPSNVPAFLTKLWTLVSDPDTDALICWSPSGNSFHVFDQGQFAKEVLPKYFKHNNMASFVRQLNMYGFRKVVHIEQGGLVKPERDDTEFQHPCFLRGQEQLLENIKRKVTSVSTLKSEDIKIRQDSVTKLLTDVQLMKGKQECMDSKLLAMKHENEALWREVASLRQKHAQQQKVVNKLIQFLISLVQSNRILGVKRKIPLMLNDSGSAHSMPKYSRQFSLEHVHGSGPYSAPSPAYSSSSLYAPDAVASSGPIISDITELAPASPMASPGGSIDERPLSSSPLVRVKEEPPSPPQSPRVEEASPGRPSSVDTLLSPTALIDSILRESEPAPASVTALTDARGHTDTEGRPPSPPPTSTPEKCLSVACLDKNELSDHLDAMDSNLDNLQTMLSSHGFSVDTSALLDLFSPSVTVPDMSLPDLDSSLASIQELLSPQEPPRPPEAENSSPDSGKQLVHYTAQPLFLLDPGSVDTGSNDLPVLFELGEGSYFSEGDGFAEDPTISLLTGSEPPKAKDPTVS
Summary of the method: as §1

[13] = target: T8, SPIC (Homo sapiens, UniProt Q8N5J4 1-248); details: protein: recombinant; tags: N-terminal GST; dsDNA, one strand shown
T8 sequence: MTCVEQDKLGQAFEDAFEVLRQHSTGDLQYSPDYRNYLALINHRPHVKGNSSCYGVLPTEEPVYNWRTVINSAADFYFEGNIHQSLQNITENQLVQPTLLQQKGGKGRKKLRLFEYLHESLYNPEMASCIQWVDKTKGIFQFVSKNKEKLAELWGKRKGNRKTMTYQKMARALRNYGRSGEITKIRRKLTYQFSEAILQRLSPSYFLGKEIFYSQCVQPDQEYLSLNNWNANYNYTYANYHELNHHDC
Summary of the method: as §1

[14] = target: ELF4 (Homo sapiens, UniProt Q99607 1-663); details: protein: recombinant; tags: N-terminal GST; dsDNA, one strand shown
Sequence of ELF4 (Q99607 whole entry): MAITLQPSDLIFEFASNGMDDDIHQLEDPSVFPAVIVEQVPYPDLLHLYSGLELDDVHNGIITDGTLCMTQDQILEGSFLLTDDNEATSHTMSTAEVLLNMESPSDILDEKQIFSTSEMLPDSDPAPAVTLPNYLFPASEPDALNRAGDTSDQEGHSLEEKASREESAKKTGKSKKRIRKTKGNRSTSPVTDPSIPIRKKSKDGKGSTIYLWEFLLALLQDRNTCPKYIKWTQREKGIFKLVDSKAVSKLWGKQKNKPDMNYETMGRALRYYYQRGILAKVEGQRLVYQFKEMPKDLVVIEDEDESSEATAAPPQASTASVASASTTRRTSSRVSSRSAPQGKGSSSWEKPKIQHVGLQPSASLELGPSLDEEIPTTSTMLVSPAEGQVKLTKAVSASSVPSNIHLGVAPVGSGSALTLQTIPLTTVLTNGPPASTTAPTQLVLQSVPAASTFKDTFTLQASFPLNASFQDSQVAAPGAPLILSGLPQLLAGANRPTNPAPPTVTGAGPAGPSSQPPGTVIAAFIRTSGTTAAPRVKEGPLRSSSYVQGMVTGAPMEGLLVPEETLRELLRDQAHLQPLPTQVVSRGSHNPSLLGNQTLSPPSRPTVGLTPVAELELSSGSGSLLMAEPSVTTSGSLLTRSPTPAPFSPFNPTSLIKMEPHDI
Summary of the method: as §1

[15] = target: T9, ELK4 (Homo sapiens, UniProt P28324-2 1-405); details: protein: recombinant; tags: N-terminal GST; dsDNA, one strand shown
T9 sequence: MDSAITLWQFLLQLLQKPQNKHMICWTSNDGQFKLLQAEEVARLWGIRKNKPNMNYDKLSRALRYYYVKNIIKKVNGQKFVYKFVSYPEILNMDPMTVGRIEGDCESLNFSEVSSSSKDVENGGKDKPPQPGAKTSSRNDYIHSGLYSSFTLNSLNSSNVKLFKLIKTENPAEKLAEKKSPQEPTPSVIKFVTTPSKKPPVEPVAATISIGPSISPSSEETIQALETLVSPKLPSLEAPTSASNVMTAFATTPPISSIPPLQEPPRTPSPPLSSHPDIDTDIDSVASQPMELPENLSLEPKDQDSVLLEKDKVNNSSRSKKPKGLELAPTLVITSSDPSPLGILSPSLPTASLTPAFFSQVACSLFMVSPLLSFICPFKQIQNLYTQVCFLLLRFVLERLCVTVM
Summary of the method: as §1

[16] = target: T10, ETV2 (Homo sapiens, UniProt O00321 1-342); details: protein: recombinant; tags: N-terminal GST; dsDNA, one strand shown
T10 sequence: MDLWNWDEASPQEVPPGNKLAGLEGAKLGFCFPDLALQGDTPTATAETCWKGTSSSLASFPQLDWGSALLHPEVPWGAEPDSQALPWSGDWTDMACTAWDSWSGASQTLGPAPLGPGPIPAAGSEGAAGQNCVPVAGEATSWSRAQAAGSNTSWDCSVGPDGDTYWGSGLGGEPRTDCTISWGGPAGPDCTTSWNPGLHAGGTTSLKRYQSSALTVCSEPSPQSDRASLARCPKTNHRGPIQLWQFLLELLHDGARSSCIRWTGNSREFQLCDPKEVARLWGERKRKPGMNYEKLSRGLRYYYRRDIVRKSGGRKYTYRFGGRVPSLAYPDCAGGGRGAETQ
Summary of the method: as §1

[17] = target: T11, ELF3 (Homo sapiens, UniProt P78545 1-371); details: protein: recombinant; tags: N-terminal GST; dsDNA, one strand shown
T11 sequence: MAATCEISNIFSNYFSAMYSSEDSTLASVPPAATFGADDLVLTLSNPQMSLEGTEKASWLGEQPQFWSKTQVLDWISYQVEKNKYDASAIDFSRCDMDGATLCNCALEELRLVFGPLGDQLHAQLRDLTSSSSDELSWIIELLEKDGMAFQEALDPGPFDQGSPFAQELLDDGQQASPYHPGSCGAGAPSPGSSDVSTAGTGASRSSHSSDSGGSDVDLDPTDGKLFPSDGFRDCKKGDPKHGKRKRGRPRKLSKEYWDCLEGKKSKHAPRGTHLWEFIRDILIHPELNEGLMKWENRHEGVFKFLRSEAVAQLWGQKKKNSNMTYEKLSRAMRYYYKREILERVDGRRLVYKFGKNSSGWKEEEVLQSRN
Summary of the method: as §1

[18] = target: CRX (Homo sapiens, UniProt O43186 1-299); details: protein: recombinant; tags: N-terminal GST; dsDNA, one strand shown
Sequence of CRX (O43186 whole entry): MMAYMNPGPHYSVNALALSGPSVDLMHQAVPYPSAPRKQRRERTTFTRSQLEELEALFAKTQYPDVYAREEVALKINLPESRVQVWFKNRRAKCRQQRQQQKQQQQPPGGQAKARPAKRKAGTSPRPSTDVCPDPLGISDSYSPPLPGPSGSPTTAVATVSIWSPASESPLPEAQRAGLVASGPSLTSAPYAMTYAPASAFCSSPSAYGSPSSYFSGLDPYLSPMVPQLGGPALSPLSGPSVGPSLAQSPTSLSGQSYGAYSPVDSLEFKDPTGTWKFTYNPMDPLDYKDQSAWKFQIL
Summary of the method: as §1

[19] = target: ETV1 (Homo sapiens, UniProt P50549 1-477); details: protein: recombinant; tags: N-terminal GST; dsDNA, one strand shown
Sequence of ETV1 (P50549 whole entry): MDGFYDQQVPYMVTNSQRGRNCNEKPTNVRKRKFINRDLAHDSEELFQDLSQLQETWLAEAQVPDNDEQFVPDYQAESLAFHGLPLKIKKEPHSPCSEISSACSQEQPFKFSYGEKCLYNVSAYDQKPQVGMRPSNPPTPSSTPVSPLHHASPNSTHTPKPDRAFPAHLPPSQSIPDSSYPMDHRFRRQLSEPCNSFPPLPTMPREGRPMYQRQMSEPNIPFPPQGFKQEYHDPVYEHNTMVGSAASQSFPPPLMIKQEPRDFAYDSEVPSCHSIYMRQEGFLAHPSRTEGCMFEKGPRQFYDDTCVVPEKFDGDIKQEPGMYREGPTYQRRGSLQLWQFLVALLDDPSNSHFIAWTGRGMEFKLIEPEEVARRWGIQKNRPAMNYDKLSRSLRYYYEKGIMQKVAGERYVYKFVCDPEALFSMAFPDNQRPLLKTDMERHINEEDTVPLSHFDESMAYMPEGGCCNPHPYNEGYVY
Summary of the method: as §1

Sequence: ATGATC
- binding signal [1]: 1.2 fold enrichment (6-mer frequency, TF over GST control)
- binding signal [2]: 1.17 fold enrichment (6-mer frequency, TF over GST control)
- binding signal [3]: 1.3 fold enrichment (6-mer frequency, TF over GST control)
- binding signal [4]: 1.1 fold enrichment (6-mer frequency, TF over GST control)
- binding signal [5]: 1.22 fold enrichment (6-mer frequency, TF over GST control)
- binding signal [6]: 1.28 fold enrichment (6-mer frequency, TF over GST control)
- binding signal [7]: 1.15 fold enrichment (6-mer frequency, TF over GST control)
- binding signal [8]: 1.18 fold enrichment (6-mer frequency, TF over GST control)
- binding signal [9]: 1.31 fold enrichment (6-mer frequency, TF over GST control)
- binding signal [10]: 1.14 fold enrichment (6-mer frequency, TF over GST control)
- binding signal [11]: 1.24 fold enrichment (6-mer frequency, TF over GST control)
- binding signal [12]: 1.59 fold enrichment (6-mer frequency, TF over GST control)
- binding signal [13]: 1.38 fold enrichment (6-mer frequency, TF over GST control)
- binding signal [14]: 1.21 fold enrichment (6-mer frequency, TF over GST control)
- binding signal [15]: 1.16 fold enrichment (6-mer frequency, TF over GST control)
- binding signal [16]: 1.15 fold enrichment (6-mer frequency, TF over GST control)
- binding signal [17]: 1.19 fold enrichment (6-mer frequency, TF over GST control)
- binding signal [18]: 1.74 fold enrichment (6-mer frequency, TF over GST control)
- binding signal [19]: 1.1 fold enrichment (6-mer frequency, TF over GST control)
